Laboratory results as given in PubChem BioAssay AID1347383 (Zoeller Lab, School of Medicine, Boston University, 2020).
Activity calls are given as the source filed them.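 Rule for the calls: active = cell survival after UV exposure 2 SD above solvent-only control wells at 10 µM, confirmed on one or two repeats; inactive = the rest.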

experiment: cell survival after pyrene fatty acid photosensitization – ZR-82 cells, Analyticon library, screen 2, phospholipid biosynthesis inhibitor project, primary screen (AID 1347383); settings: ZR-82 CHO cells, pyrene-fatty acid UV killing, CellTiter Blue; at 10 µM; peroxisome-deficient CHO-K1 variant; with DGAT-1, DGAT-2 and ACAT inhibitors;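 note: survival reflects blocked phospholipid synthesis cutting uptake of the phototoxic fatty acid; compound and fatty acid exposure 3 h then viability read next day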

Compound | outcome
CC(C)=CCC/C(C)=C/Cc1c(O)c(CC=C(C)C)c2oc3ccc(O)cc3c(=O)c2c1O | inactive
CCCCCCOC1OC(COC2OCC(O)C(O)C2O)C(O)C(O)C1O (centres undefined) | inactive
CC(C)(O)[C@@H]1CCC(C)([C@H]2CC[C@]3(C)[C@@H]2[C@H](O)CC2[C@@]4(C)CC[C@H](O)C(C)(C)[C@@H]4CC[C@]23C)O1 (some centres undefined) | inactive
CC(=O)O[C@H]1C[C@@]2(C)[C@@H](CC[C@H]3[C@@]4(C)C=CC(=O)[C@@H](C)[C@@H]4[C@H](OC(C)=O)C(=O)[C@@]32C)/C1=C(\CCC=C(C)C)C(=O)O | inactive
COc1c(O)ccc2c1C(=O)c1ccccc1C2=O | inactive
COc1ccc(-c2coc3cc(O)cc(O)c3c2=O)cc1 | inactive
C=CCc1ccc(OC(C)Cc2cc(OC)c(OC)c(OC)c2)c(OC)c1 (centres undefined) | inactive
CC1=CC2=C(C(=O)OC2O)C(O)C2CC(C)(C)CC12 (centres undefined) | inactive
COc1ccc(OC2OC(COC3OCC(O)C(O)C3O)C(O)C(O)C2O)cc1OC (centres undefined) | inactive
C/C=C/C=C/C(=O)N1CC[C@]23c4ccccc4N[C@H]4N(C)c5cccc6c5[C@]42CCN([C@H]6C2OC2(C)C)[C@H]13 (some centres undefined) | inactive
CC1CC(=O)C2CC12C(C)(O)CO (centres undefined) | inactive
C/C1=C\C[C@]2(C)C(=O)C(O)=C([C@H](C)CO)[C@H]2C/C=C(\C)[C@@H](O)CC/C(C)=C/CC1 | inactive
COc1ccc(-c2coc3cc(O)ccc3c2=O)cc1O | inactive
C=C1CC[C@@H](C)[C@](C)(CCc2ccoc2)C/C=C\C=C/1C(=O)O | inactive
COC(=O)CCC(=O)OC[C@]1(C)CCC[C@@]2(C)C3CC[C@]4(C)C=CC3(CCC12)C4 (some centres undefined) | inactive
CC[C@H](C)/C=C(C)/C=C/C1=CC2=CC(=O)[C@]3(C)OC(=O)[C@@H](C(C)=O)[C@@H]3C2=CO1 | inactive
CCC(C)(O)C(O)C(=O)OCC1CC[N+]2([O-])CCCC12 (centres undefined) | inactive
COc1cc(O[C@@H]2O[C@H](CO)[C@@H](O)[C@H](O)[C@H]2O)cc(OC)c1OC | inactive
COc1cc2ccc(=O)oc2cc1OC | inactive
CC(=O)C(C)C1OC(CCO)c2cc(C)ccc2C1C (centres undefined) | inactive

Compound | outcome
O=C1c2c(O)cc(O)cc2O[C@H](c2ccccc2)[C@H]1O | inactive
CCCCCCCC(O)/C=C\C(O)CCC(O)CCCC(=O)O (centres undefined) | inactive
CC1(O)CCC2C(C3C1CCC3(C)O)C2(C)C (centres undefined) | inactive
COc1c(OC)c2occc2c2oc(=O)ccc12 | inactive
C=CC(=C)CCC1(C)C(C)CC(O)C23C(=CC(OC(C)=O)CC12)C(OC)OC3OC(C)=O (centres undefined) | inactive
COC(=O)/C=C/C1(O)C=CC(=O)C=C1 | inactive
COc1c(C2=Cc3ccc(O)cc3OC2)ccc(O)c1CC=C(C)C | inactive
O=C1CC(c2ccccc2)Oc2cc(O)cc(O)c21 (centres undefined) | inactive
COc1cc(/C=C/c2ccc(O)cc2)cc(OC)c1 | inactive
O=c1c(-c2ccc(O)cc2)coc2cc(O)ccc12 | inactive
CO[C@@H]1[C@H](OC(=O)/C=C/C(O)C(C)O)CC[C@]2(CO2)[C@H]1[C@@]1(C)O[C@@H]1CC=C(C)C (some centres undefined) | inactive
C/C=C(\C)C(=O)O[C@@H]1[C@@H](C(C)C)[C@@H](OC(C)=O)C=C(CO)[C@@H]1O | inactive
O=c1ccc2nccc3c4ccccc4n1c23 | inactive
Cn1c2c(c(=O)c3cc(O)ccc31)CC(C(C)(C)O)O2 (centres undefined) | inactive
CC(=O)Nc1ccccc1C(=O)O | inactive
C/C=C/C=C/C(CC(=O)O)Nc1ccc(C=O)cc1 (centres undefined) | inactive
COc1ccc(C2(O)c3ccccc3NC(=O)C2OC)cc1 (centres undefined) | inactive
C=C(CO)C(=O)O[C@H]1CC(=C)[C@@H]2CC(=O)[C@H](C)[C@@H]2[C@H]2OC(=O)C(=C)[C@@H]21 | inactive
C/C=C/CCc1cc(O)c2c(c1)OC(C)C2CO (centres undefined) | inactive
